Reference: the supplement of paper PMC12494721
Counter-ions that a name gives are not always drawn.

Columns and labels:
Details in all cases: incubation time: 27 h, anaerobic, 37 °C;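 for the amine columns active = adjusted P below 0.05 in both replicates with a change the same way and a mean fold change under 0.8 or over 1.25; inactive = the rest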
[1] = system: Clostridium sporogenes DSM 1664; assay: growth (OD595) fold change vs plate DMSO controls (fold change (ratio)); higher = more growth
How it was run: (§1)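 After 27 h at 37 °C under anaerobic conditions, 96-well cultures in mGAM were shaken and read at 595 nm. The readings were blank-subtracted, corrected for compound background using 20 µM compound solutions in water, and converted to OD with a calibration factor of 5. Growth is defined as the fold change over the median of DMSO controls on each plate. Fold changes above 1.5 were set to NA, and each value is the mean of 2 biological replicates.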

Escherichia coli IAI1 [2] = assay: as above
How it was run: as §1

[3] = system: Klebsiella aerogenes DSM 30053; assay: as above
How it was run: as §1

[4] = system: Ruminococcus gnavus DSM 108212; assay: as above
How it was run: as §1

[5] = system: Klebsiella aerogenes DSM 30053; assay: fold change of Histamine concentration vs plate DMSO controls (fold change (ratio)); higher = more amine produced, active = hit call of the paper (significant change in both replicates, either direction)
How it was run: (§2)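 Each value is the fold change relative to DMSO-only wells on the same plate. Four gut bacterial strains were grown anaerobically in mGAM at 37 °C for 27 h in 80 µL wells, starting at OD 0.1 before a 1:1 dilution, with compounds at 20 µM final (sweeteners 50 µM). Whole cultures were extracted with cold acetonitrile/methanol containing 0.1% formic acid, centrifuged, and amines were quantified by LC–triple-quadrupole MS (dynamic MRM) against external calibration curves with within-batch drift correction. Values are means of 2 biological replicates.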

[6] = system: Clostridium sporogenes DSM 1664; assay: fold change of Tryptamine concentration vs plate DMSO controls (fold change (ratio)); higher = more amine produced, active = hit call of the paper (significant change in both replicates, either direction)
How it was run: as §2

[7] = system: Ruminococcus gnavus DSM 108212; assay: as above
How it was run: as §2

Escherichia coli IAI1 [8] = assay: fold change of Putrescine concentration vs plate DMSO controls (fold change (ratio)); higher = more amine produced, active = hit call of the paper (significant change in both replicates, either direction)
How it was run: as §2

[9] = system: Klebsiella aerogenes DSM 30053; assay: as above
How it was run: as §2

Escherichia coli IAI1 [10] = assay: fold change of Cadaverine concentration vs plate DMSO controls (fold change (ratio)); higher = more amine produced, active = hit call of the paper (significant change in both replicates, either direction)
How it was run: as §2

[11] = system: Klebsiella aerogenes DSM 30053; assay: as above
How it was run: as §2

[12] = system: Ruminococcus gnavus DSM 108212; assay: fold change of 2-Phenylethylamine concentration vs plate DMSO controls (fold change (ratio)); higher = more amine produced, active = hit call of the paper (significant change in both replicates, either direction)
How it was run: as §2

SMILES | growth [1] | growth (Escherichia coli IAI1 [2]) | growth [3] | growth [4] | fold change of Histamine concentration [5] | fold change of Tryptamine concentration [6] | fold change of Tryptamine concentration [7] | fold change of Putrescine concentration (Escherichia coli IAI1 [8]) | fold change of Putrescine concentration [9] | fold change of Cadaverine concentration (Escherichia coli IAI1 [10]) | fold change of Cadaverine concentration [11] | fold change of 2-Phenylethylamine concentration [12]
COCCCOc1ccnc(C[S+]([O-])c2nc3ccccc3[nH]2)c1C (stereo not drawn) [Rabeprazole sodium salt] (20 µM) | 1.24 | 0.993 | 1.03 | 1.26 | 0.965 (inactive) | 1.09 (inactive) | 1.15 (inactive) | 0.886 (inactive) | 0.95 (inactive) | 0.955 (inactive) | 1.03 (inactive) | 1.23 (inactive)
O=c1[nH]cnc2c1ncn2[C@@H]1O[C@H](CO)[C@@H](O)[C@H]1O [Inosine] (20 µM) | 0.976 | 1.01 | 1.01 | 0.919 | 1.01 (inactive) | 1.06 (inactive) | 0.997 (inactive) | 1.02 (inactive) | 1.02 (inactive) | 1.01 (inactive) | 0.997 (inactive) | 0.963 (inactive)
CCN(CC)C(=O)Nc1ccc(OCC(O)CNC(C)(C)C)c(C(C)=O)c1 (stereo not drawn) [Celiprolol hydrochloride] (20 µM) | 1.03 | 0.981 | 0.953 | 0.712 | 1.09 (inactive) | 0.988 (inactive) | 1.02 (inactive) | 1 (inactive) | 1.01 (inactive) | 1.02 (inactive) | 0.988 (inactive) | 1.04 (inactive)
CCOC(=O)n1ccn(C)c1=S [Carbimazole] (20 µM) | 0.973 | 1.11 | 0.979 | 1.08 | 1.04 (inactive) | 0.937 (inactive) | 1.01 (inactive) | 1.09 (inactive) | 1.03 (inactive) | 0.98 (inactive) | 1 (inactive) | 1.01 (inactive)
Nc1ccc(S(=O)(=O)Nc2ccnn2-c2ccccc2)cc1 [Sulfaphenazole] (20 µM) | 1.01 | 1.11 | 1.04 | 1.11 | 0.99 (inactive) | 0.977 (inactive) | 0.994 (inactive) | 1.04 (inactive) | 1.03 (inactive) | 1.04 (inactive) | 1.02 (inactive) | 0.95 (inactive)
COc1nc(N)nc2c1ncn2[C@@H]1O[C@H](CO)[C@@H](O)[C@@H]1O [Nelarabine] (20 µM) | 1.13 | 0.973 | 0.999 | 0.914 | 1.08 (inactive) | 0.945 (inactive) | 1.03 (inactive) | 1.01 (inactive) | 1.01 (inactive) | 0.989 (inactive) | 0.978 (inactive) | 1.03 (inactive)
CC1=C(C(=O)O)N2C(=O)[C@@H](NC(=O)[C@H](N)C3=CCC=CC3)[C@H]2SC1 [Cephradine monohydrate] (20 µM) | 1.11 | 1.04 | 1.02 | 1.07 | 0.968 (inactive) | 1.04 (inactive) | 1 (inactive) | 1.05 (inactive) | 1 (inactive) | 0.921 (inactive) | 0.988 (inactive) | 0.994 (inactive)
CC(C)(C)c1ccc(C(=O)CCCN2CCC(OC(c3ccccc3)c3ccccc3)CC2)cc1 [Ebastine] (20 µM) | 1.13 | 1 | 1.01 | 0.852 | 1.02 (inactive) | 0.991 (inactive) | 0.856 (inactive) | 1.02 (inactive) | 1 (inactive) | 1.01 (inactive) | 0.983 (inactive) | 1.02 (inactive)
O=C(O[C@@H]1C[C@@H]2C[C@H]3C[C@H](C1)N2CC3=O)c1c[nH]c2ccccc12 [Dolasetron mesilate] (20 µM) | 0.968 | 0.994 | 0.986 | 1.07 | 0.981 (inactive) | 1 (inactive) | 1.02 (inactive) | 0.942 (inactive) | 0.991 (inactive) | 0.979 (inactive) | 0.989 (inactive) | 1.04 (inactive)
Oc1ccccc1O [Catechol] (20 µM) | 1.11 | 1.01 | 0.966 | 0.98 | 1 (inactive) | 0.972 (inactive) | 0.979 (inactive) | 1.02 (inactive) | 1.01 (inactive) | 1.16 (inactive) | 0.978 (inactive) | 0.971 (inactive)
CCCCNc1c(C(=O)OCC)c(C)nc2c1cnn2CC [Tracazolate hydrochloride] (20 µM) | 1.14 | 0.998 | 1.01 | 0.943 | 0.977 (inactive) | 0.933 (inactive) | 1.08 (inactive) | 1.01 (inactive) | 0.993 (inactive) | 1.03 (inactive) | 1 (inactive) | 1.11 (inactive)
Cc1ccc(S(=O)(=O)NCl)cc1 [Chloramine-T hydrate] (20 µM) | 0.97 | 0.978 | 1.11 | 1.07 | 0.912 (inactive) | 0.931 (inactive) | 0.992 (inactive) | 1.01 (inactive) | 1.03 (inactive) | 1.01 (inactive) | 1.02 (inactive) | 0.935 (inactive)
CCCCCNC(=N)N/N=C/c1c[nH]c2ccc(OC)cc12 [Tegaserod maleate] (20 µM) | 0.905 | 1.01 | 1 | 1.08 | 0.983 (inactive) | 0.923 (inactive) | 0.791 (inactive) | 0.992 (inactive) | 0.997 (inactive) | 1.04 (inactive) | 1 (inactive) | 0.994 (inactive)
Cc1cccc(C)c1NC(=O)C1CCCCN1C (stereo not drawn) [Mepivacaine hydrochloride] (20 µM) | 1.21 | 1.02 | 1.08 | 0.946 | 0.905 (inactive) | 1.02 (inactive) | 1.06 (inactive) | 1 (inactive) | 0.977 (inactive) | 1 (inactive) | 1.01 (inactive) | 1.05 (inactive)
CC(=O)OCC(=O)[C@@]1(O)CC[C@H]2[C@@H]3CCC4=CC(=O)CC[C@]4(C)[C@@]3(F)[C@@H](O)C[C@@]21C [Fludrocortisone acetate] (20 µM) | 0.949 | 1.09 | 1.03 | 1.06 | 1.01 (inactive) | 1 (inactive) | 1.01 (inactive) | 1.09 (inactive) | 1 (inactive) | 1.02 (inactive) | 1 (inactive) | 0.966 (inactive)
CN1CCCC(n2nc(Cc3ccc(Cl)cc3)c3ccccc3c2=O)CC1 (stereo not drawn) [Azelastine hydrochloride] (20 µM) | 1.05 | 1.05 | 0.95 | 0.57 | 1.13 (inactive) | 0.963 (inactive) | 0.943 (inactive) | 1.03 (inactive) | 1.03 (inactive) | 1.01 (inactive) | 0.976 (inactive) | 0.937 (inactive)
CCCNC(C)C(=O)Nc1ccccc1C (stereo not drawn) [Prilocaine hydrochloride] (20 µM) | 0.947 | 0.973 | 1.02 | 0.708 | 1.07 (inactive) | 0.934 (inactive) | 1.02 (inactive) | 1.01 (inactive) | 1.02 (inactive) | 0.993 (inactive) | 0.988 (inactive) | 1 (inactive)
Cc1c(N)c(=O)n(-c2ccccc2)n1C [Ampyrone] (20 µM) | 1.01 | 0.995 | 0.983 | 0.854 | 0.947 (inactive) | 1.07 (inactive) | 0.901 (inactive) | 0.975 (inactive) | 0.992 (inactive) | 1.03 (inactive) | 1.01 (inactive) | 0.926 (inactive)
CC1(C)S[C@@H]2[C@H](NC(=O)[C@H](NC(=O)N3CCNC3=O)c3ccccc3)C(=O)N2[C@H]1C(=O)O [Azlocillin sodium salt] (20 µM) | 0 | 0.726 | 1.16 | 0 | 0.875 (inactive) | 0.0279 (active) | 0.0374 (active) | 0.965 (inactive) | 1.07 (inactive) | 1.87 (active) | 1.02 (inactive) | 0.0385 (active)
CCN[C@H]1CN(CCCOC)S(=O)(=O)c2sc(S(N)(=O)=O)cc21 [Brinzolamide] (20 µM) | 1.17 | 1.04 | 1 | 1.04 | 1 (inactive) | 1.02 (inactive) | 0.944 (inactive) | 1.05 (inactive) | 0.989 (inactive) | 1.01 (inactive) | 1 (inactive) | 0.899 (inactive)
Cc1[nH]c(=O)c(C#N)cc1-c1ccncc1 [Milrinone] (20 µM) | 1.08 | 1.05 | 0.987 | 0.92 | 1.09 (inactive) | 0.997 (inactive) | 1.03 (inactive) | 1.02 (inactive) | 1.07 (inactive) | 0.924 (inactive) | 1.03 (inactive) | 0.996 (inactive)
Nc1ccn([C@@H]2O[C@H](CO)[C@@H](O)C2(F)F)c(=O)n1 [Gemcitabine] (20 µM) | 0.371 | 0.338 | 0.294 | 0 | 1.07 (inactive) | 0.969 (inactive) | 0.641 (active) | 0.969 (inactive) | 1.01 (inactive) | 1.02 (inactive) | 0.999 (inactive) | 0.753 (inactive)
CC(=O)OC[C@H]1O[C@@H]([S-])[C@H](OC(C)=O)[C@@H](OC(C)=O)[C@@H]1OC(C)=O.CCP(CC)CC.[Au+] [Auranofin] (20 µM) | 0.978 | 1.02 | 0.951 | 0.00158 | 0.65 (active) | 0.49 (active) | 0.05 (active) | 0.925 (inactive) | 0.89 (inactive) | 0.996 (inactive) | 0.972 (inactive) | 0.0596 (active)
CCN1C(=O)NC(c2ccccc2)C1=O (stereo not drawn) [Ethotoin] (20 µM) | 0.983 | 0.999 | 0.982 | 1.14 | 1.06 (inactive) | 0.942 (inactive) | 0.879 (inactive) | 0.991 (inactive) | 0.991 (inactive) | 0.999 (inactive) | 0.981 (inactive) | 0.855 (inactive)
